# Compound activity as filed in PubChem.
# Sampled rows, rich in hits. Any-hit rate of the full collection: about 12%.
# L3MBTL1 inh = qHTS Assay for the Inhibitors of L3MBTL1 | Lethal(3)malignant brain tumor-like protein 1 (Homo sapiens), Q9Y468 | AlphaScreen L3MBTL1–H3K9me1 peptide binding | Potency, µM (series often up to 57.1 µM), hits mostly inhibitors | 230,000 compounds, 0.66% hits; note: nearly all actives have a fitted effect of over 60% in size
# Target sequence (Q9Y468 whole entry, looked up): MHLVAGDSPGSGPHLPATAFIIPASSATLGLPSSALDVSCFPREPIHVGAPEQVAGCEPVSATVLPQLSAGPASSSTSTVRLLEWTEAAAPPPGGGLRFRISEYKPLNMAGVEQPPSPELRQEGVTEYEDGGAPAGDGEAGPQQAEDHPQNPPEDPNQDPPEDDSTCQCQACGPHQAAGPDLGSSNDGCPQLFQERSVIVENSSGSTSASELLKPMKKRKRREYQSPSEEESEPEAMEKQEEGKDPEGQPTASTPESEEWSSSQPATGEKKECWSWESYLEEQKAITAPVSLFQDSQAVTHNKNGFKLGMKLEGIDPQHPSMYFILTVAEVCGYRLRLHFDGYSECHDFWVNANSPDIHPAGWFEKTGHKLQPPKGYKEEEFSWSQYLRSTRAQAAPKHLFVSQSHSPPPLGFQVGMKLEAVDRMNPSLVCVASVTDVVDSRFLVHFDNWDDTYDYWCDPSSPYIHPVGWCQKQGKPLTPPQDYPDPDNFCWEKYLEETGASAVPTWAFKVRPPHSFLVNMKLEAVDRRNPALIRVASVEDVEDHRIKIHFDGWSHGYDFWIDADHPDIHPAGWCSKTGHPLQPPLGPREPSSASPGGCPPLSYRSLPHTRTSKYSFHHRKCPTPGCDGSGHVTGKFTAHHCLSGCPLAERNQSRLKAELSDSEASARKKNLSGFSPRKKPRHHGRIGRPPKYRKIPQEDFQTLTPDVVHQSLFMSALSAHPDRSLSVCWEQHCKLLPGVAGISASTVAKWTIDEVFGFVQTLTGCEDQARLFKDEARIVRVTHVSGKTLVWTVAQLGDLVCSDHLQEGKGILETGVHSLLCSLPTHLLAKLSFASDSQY
#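 AlphaScreen assay: L3MBTL1 (50 nM final) was preincubated 30 min at room temperature with biotinylated H3(1-15)K9me1 peptide (75 nM final), then 30 min with library compounds; streptavidin donor and nickel chelate acceptor beads (10 ug/mL final) added, 30 min dark.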
# Sfp inh = qHTS Assay for Inhibitors of Bacillus subtilis Sfp phosphopantetheinyl transferase (PPTase); Biochemical Sfp PPTase activity, qHTS; Potency, µM, hits mostly inhibitors; 310,000 compounds, 3.5% hits;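 note: the enzyme is Sfp with the accession as filed and its product quenches rhodamine fluorescence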
#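 Buffer: 50 mM Hepes-Na pH 7.6, 10 mM MgCl2, 0.01% Nonidet P-40, 0.01% BSA. Enzyme 15 nM, pre-exposed to compound 15 min; substrates then added and fluorescence change tracked over 30 min.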
# BAZ2B block = qHTS Assay for Inhibitors of BAZ2B; Bromodomain adjacent to zinc finger domain protein 2B (Homo sapiens), Q9UIF8; AlphaScreen BAZ2B-H3K14Ac peptide displacement; Potency, µM (doses to about 114 µM), most hits filed as inhibitors; 360,000 compounds, 4.4% hits; note: nearly all actives have a fitted effect of over 60% in size
#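 In this displacement format the biotinylated H3(5-23) peptide acetylated at Lys14 serves as ligand at 50 nM, with BAZ2B at 50 nM in PBS pH 7.4 containing 0.01% Tween-20. Donor and acceptor beads are 10 ug/mL final.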
# JMJD2A Tudor = qHTS Assay for Inhibitors of JMJD2A-Tudor Domain | 390,000 compounds, 4.4% hits | Lysine-specific demethylase 4A (Homo sapiens), O75164 | Potency, µM (titrated, usually from 114 µM), most hits filed as inhibitors | AlphaScreen JMJD2A-Tudor / H3K4me3 peptide binding; note: nearly all actives have a fitted effect of over 50% in size
# HP1b binding inh = HTS for Inhibitors of HP1-beta Chromodomain Interactions with Methylated Histone Tails; Chromobox protein homolog 1 (Homo sapiens), P83916; AlphaScreen HP1-beta / biotin-H3K9me3 peptide binding; Potency, µM (titrated, usually from 114 µM), actives largely listed as inhibitors; 390,000 compounds, 0.56% hits; AID 540317, 2011; note: nearly all actives have a fitted effect of over 70% in size
#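 AlphaScreen: HP1-beta (50 nM) preformed 30 min with biotin-H3(1-18)K9me3 peptide (50 nM) in PBS pH 7.4, 0.01% Tween-20. Compound added for 30 min at RT, then streptavidin donor/nickel chelate acceptor beads (10 ug/mL) for 30 min.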
# G9a inh = qHTS Assay for Inhibitors of Histone Lysine Methyltransferase G9a. AID 504332, 2011. Histone-lysine N-methyltransferase EHMT2 (Homo sapiens), Q96KQ7. Potency, µM (titrated, usually from 102 µM), usual class: inhibitors. 350,000 compounds, 8.8% hits. G9a H3K9 monomethylation, AlphaScreen, 2 h; note: nearly all actives have a fitted effect of over 75% in size
#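 Enzyme 20 nM + cpd, 15 min RT; add b-H3K9 pep 500 nM / SAM 20 uM; 2 h RT; anti-H3K9me1 Ab 0.5 ug/mL + SA donor / anti-rabbit acceptor beads 20 ug/mL each, 10 min; AlphaScreen read.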
# Numbers stand for hits; – = inactive; ? = inconclusive; · = no result given; [ ] = another dose, or the depositor's remark. Calls come from the whole dose curve; as a rule, active = well fitted curve in the direction sought with a large enough effect; inconclusive = small, poorly fitted or top-dose-only effect, or another doubt; inactive = no such curve, though single readings can be large; an effect the other way counts as inactive or inconclusive.
SMILES,L3MBTL1 inh,Sfp inh,BAZ2B block,JMJD2A Tudor,HP1b binding inh,G9a inh
Cc1cccc(N2C(=O)CC(N3CCN(c4ccc(Cl)cc4)CC3)C2=O)c1 (stereo unspecified),–,–,–,–,–,–
CCOC(=O)c1[nH]c2ccc(C)cc2c1N=CN(CC)CC,–,–,–,–,–,–
Cc1ccc(CCNC(=O)CN(c2ccc(C(C)C)cc2)S(=O)(=O)c2c(C)nn(C)c2C)cc1,·,·,–,–,–,–
Cc1ccc(C)c(Cn2c(=O)c3c(nc4n3CCN4c3ccccc3)n(C)c2=O)c1,·,·,–,–,–,–
Cc1cccc(-c2nc3c4ccccc4nc(N4CCN(c5ccc(F)cc5)CC4)n3n2)c1,·,·,–,–,–,–
Cc1cc(-n2c(SCc3ccccc3F)nc3[nH]ncc3c2=O)ccc1Cl,·,·,–,?,–,–
Cc1ccc(OCc2nc(-c3ccc(C(=O)N4CCN(c5ccc(Cl)cc5)CC4)cc3)oc2C)cc1,·,·,–,–,–,?
CCSC1=C(C#N)C(c2ccc(C)o2)CC(=O)N1 (stereo unspecified),–,–,–,–,–,–[12.7 µM]
COc1ccc(C(=O)N2CCC3(CC2)CN(C(=O)NC(C)C)C3)cc1,·,–,·,·,·,–[12.7 µM]
CC(C)CCn1c(SCC(=O)Nc2ccccc2C(F)(F)F)nc2nccnc2c1=O,·,?,79.4µM,–,–,6.31µM
COC(=O)COc1ccc(Oc2nc(NC(C)(C)C)nc(N3CCOCC3)n2)nn1,·,·,–,–,–,–
COc1cccc(C(=O)N2CCCC(Nc3ccc(C)c(C)c3)C2)c1 (stereo unspecified),·,–,?,?,–,22.4µM
COc1ccc(-c2cc(C(F)(F)F)nc(-n3cc(Cl)cn3)n2)cc1,·,?,–,–,–,–[12.7 µM]
COc1ccc(NC(=O)c2ccc3c(=O)n4nc(Nc5cccc(Cl)c5C)sc4nc3c2)cc1,·,·,–,–,–,–
O=C(N/N=C/c1ccc(N2CCCCC2)o1)c1ccccc1,–,–,–,50.1µM,?,10µM
O=[N+]([O-])c1ccc(NNC(=S)Nc2ccccc2)cc1,·,3.55µM,50.1µM,50.1µM,56.2µM,?
O=C(c1ccc(-c2ccccc2Cl)o1)N1CCC1,–,·,–,–,–,?
COc1ccc(OC)c(CN2CCN(C(=O)c3cc4ccccc4cc3O)CC2)c1,·,–,–,?,–,?
COc1ccc2[nH]c3nc(SCC(=O)NNC(=O)c4ccc(OC)c(OC)c4)nnc3c2c1,–,–,–,–,–,?
C#CCOCCOCCOCCNc1nc(N2CCN(C(=O)C([C@@H](C)CC)n3cc(C(N)Cc4ccc(O)cc4)nn3)CC2)nc(N2CCN(C(=O)[C@H](CCC(=O)O)n3cc(C(N)CO)nn3)CC2)n1 (stereo partly specified),–,–,50µM,56µM,–,?
Cc1ccc2c(c1)sc1nc(-c3cc4cc(Cl)ccc4oc3=O)cn12,·,·,–,–,–,–
COc1cccc(C2C=C(c3ccc(C)c(C)c3)Nc3nnnn32)c1OC (stereo unspecified),·,·,–,–,–,–
CC(C)N(Cc1nc(-c2ccc(Cl)cc2)no1)C(=O)c1ccc(C(C)(C)C)cc1,·,·,–,–,–,–
COc1cccc(/C=N/Nc2ncnc3scc(-c4ccccc4)c23)c1OC,·,–,–,?,–,50µM
COc1cc(Cl)c(C)cc1NC(=O)CSc1nnc(-c2ccccn2)n1Cc1ccco1,–,?,·,–,–,–
SMILES,L3MBTL1 inh,Sfp inh,BAZ2B block,JMJD2A Tudor,HP1b binding inh,G9a inh
CCOCCCn1c(=S)[nH]c2cc(C(=O)NCCCN(CC)CC)ccc2c1=O,·,–,–,–,–,8.9µM
O=C(CN(c1cccc(Br)c1)S(=O)(=O)c1ccccc1)N/N=C/c1cc([N+](=O)[O-])ccc1O,·,·,·,50.1µM,–,·
Cc1cccc(N2CCN(C(=O)c3ccc4c(c3)NC(=O)C(CSCc3ccc(F)cc3)N4)CC2C)c1 (stereo unspecified),·,56.2µM,–,·,·,14.1µM
CCC1C/C(=C\c2cc(OC)c(OC)cc2OC)C(=O)/C(=C/c2cc(OC)c(OC)cc2OC)C1 (stereo unspecified),·,56.2µM,10µM,17.8µM,?,25.1µM
COc1cc(/C=N/N2C(=O)CSC2=S)ccc1O,·,–,?,–,?,–[12.7 µM]
O=C(CSc1n[nH]c(-c2ccccn2)n1)Nc1ccccc1,·,–,?,4µM,–,·
CCN(C(=O)CSc1nnc(-c2ccc(F)cc2)c2ccccc12)C1CCS(=O)(=O)C1 (stereo unspecified),–,–,–,–,–,35µM
COC(=O)c1ccc(C)c(N(CCO)CCO)c1,–,–,–,–,–,25.1µM
CC(=O)N1CCc2cc(S(=O)(=O)NC(C(=O)Nc3ccc(C)cc3C)C(C)C)ccc21 (stereo unspecified),·,·,·,?,–,–
C#CCOCCOCCOCCNc1nc(N2CCN(C(=O)C([C@@H](C)CC)n3cc(C(N)CC(C)C)nn3)CC2)nc(N2CCN(C(=O)[C@H](CCC(=O)O)n3cc(C(N)Cc4ccc(O)cc4)nn3)CC2)n1 (stereo partly specified),–,–,?,79µM,–,?
Oc1ccc(-c2csc(Nc3ccc4c(c3)OCO4)n2)c(O)c1,·,·,·,56.2µM,?,·
CC(C)c1ccc(/C=C2\CC/C(=C\C=N\N(C)C)C2=O)cc1,·,79.4µM,56.2µM,?,–,?
O=C(N/N=C/c1ccc(N2CCOCC2)o1)c1cccc([N+](=O)[O-])c1,–,1.12µM,–,?,–,10µM
COc1cc(/C=C(\C#N)c2nc3ccc(C)cc3[nH]2)c([N+](=O)[O-])cc1OC,–,–,–,–,–,·
CC(C)OC(=O)CC1C(=O)NCCN1C(=S)NC(=O)c1ccc(F)cc1 (stereo unspecified),–,–,–,–,–,40µM
N#Cc1cccc(S(=O)(=O)N2CCN(S(=O)(=O)c3ccc4c(c3)OCCO4)CC2)c1,·,·,·,–,–,·
Cc1ccc(CN(Cc2cc3cc4c(cc3[nH]c2=O)OCCO4)Cc2nnnn2Cc2ccco2)cc1,·,10µM,–,–,–,13µM
COc1ccc(C2CC(=O)c3cnc4c(-c5ccccc5)c(C)nn4c3C2)c(OC)c1 (stereo unspecified),·,·,–,–,–,–
O=C(O)CNS(=O)(=O)c1c(Cl)cccc1Cl,–,–,–,14µM,–,–
CN(C)c1ccc(NC(=O)CSc2nc(C3CC3)nc3ccccc23)cc1,·,–,–,?,–,4.5µM
CC(Oc1ccc(Br)cc1)C(=O)N(C)CC(=O)Nc1ccc(N2CCOCC2)cc1 (stereo unspecified),–,·,–,–,–,50.1µM
